The values that follow come from PubChem BioAssay (Tox21).

Experiment [1] can be described thus: cAMP Responsive Elements (CRE) small molecule antagonists, cell-based qHTS assay: qHTS cell viability counter screen (AID 2060913). Further: nearly all actives have a fitted effect of over 40% in size. Put shortly: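 HEK293T CRE-bla, 2,000 cells/well, 18 h preincubation; cpd in DMSO + NKH477 0.25 uM final, 3 h 37 C/5% CO2; LiveBLAzer 2 h RT, then CellTiter-Glo 30 min RT, luminescence.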
Background: Quantitative high-throughput screening tests each substance at several concentrations.

A short description of experiment [2]: cAMP Responsive Elements (CRE) small molecule agonists, cell-based qHTS assay: qHTS cell viability counter screen (AID 2060914).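 Further: viability read after 3 h of compound exposure; nearly all actives have a fitted effect of over 50% in size.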 Put shortly: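 CRE-bla HEK 293T cells, plated 18 h at 37 °C, were exposed to compounds for 3 h at 37 °C/5% CO2. Viability was then measured in the same wells by CellTiter-Glo luminescence after 30 min at room temperature.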

Structures are written as SMILES. Records with an inconclusive call do not appear. Unmarked numbers belong to inactive results. Activity calls are given as the source filed them. The call rests on the fitted dose curve; in most records, active means well fitted cell-killing curve with a large enough effect in the repeat runs; inconclusive means weak or mixed curves, or effect the other way; inactive means flat fitted curve, though single readings scatter.
On the % scale 0 is the no-effect control and ±100 the full control effect.

Consider `CCC1=C[C@@H]2CN(C1)Cc1c([nH]c3ccccc13)[C@@](C(=O)OC)(c1cc3c(cc1OC)N(C)[C@H]1[C@@](O)(C(=O)OC)[C@H](OC(C)=O)[C@]4(CC)C=CCN5CC[C@]31[C@@H]54)C2`, for which the Potency entry in experiment [1] and in experiment [2] was “inactive” in each case.
As to `CNCc1ccccc1`, the Potency entry in experiment [1] and in experiment [2] was “inactive” in each case.
For `CC(=O)[C@H]1[C@H](C#N)C[C@H]2[C@@H]3CC=C4C[C@@H](O)CC[C@]4(C)[C@H]3CC[C@@]21C`, the Potency result in experiment [1] and in experiment [2] was “inactive” each time.
For the molecule `O=C(O)CONC(=O)c1ccccc1`, the Potency entry in experiment [1] and in experiment [2] was “inactive” each time.
As to `Cc1ccc(Nc2nccc(N(C)c3ccc4c(C)n(C)nc4c3)n2)cc1S(N)(=O)=O`, the Potency result in experiment [1] and in experiment [2] was “inactive” throughout.
Consider `C=C(C)C(=O)OCCNC(C)(C)C`, for which the Potency result in experiment [1] and in experiment [2] was “inactive” in each case.
For the molecule `COCCO`, the Potency entry in experiment [1] and in experiment [2] was “inactive” in each case.
Regarding `C=CC(C)(CCC=C(C)C)OC(C)=O` (stereo not drawn), the Potency result in experiment [1] and in experiment [2] was “inactive” throughout.
Regarding `CCC(C)(C)C(=O)O`, the Potency result in experiment [1] and in experiment [2] was “inactive” throughout.
`Cc1ccc(C=O)s1`: the Potency result in experiment [1] and in experiment [2] was “inactive” each time.
In the case of `CCCC(=O)OC(C)(C)Cc1ccccc1`, the Potency entry in experiment [1] and in experiment [2] was “inactive” each time.
With `Cc1cc(C(=O)O)ccc1[N+](=O)[O-]`, the Potency entry in experiment [1] and in experiment [2] was “inactive” each time.
For the molecule `CC(C)(C)C(=O)/C=C/c1ccc(Cl)cc1`, the Potency entry in experiment [1] and in experiment [2] was “inactive” throughout.
Turning to `O=c1cc(O)c(Cl)c[nH]1`, the Potency result in experiment [1] and in experiment [2] was “inactive” in each case.
As to `CCCCCCCCO`, the Potency entry in experiment [1] and in experiment [2] was “inactive” in each case.
As to `C1CNCCN1`, the Potency result in experiment [1] and in experiment [2] was “inactive” throughout.
Take `[Ca+2]`: the Potency entry in experiment [1] and in experiment [2] was “inactive” each time.
Take `Nc1ccc2cc3ccc(N)cc3nc2c1`: the Potency entry in experiment [1] and in experiment [2] was “inactive” throughout.
Regarding `CC1(C)O[C@@H]2C[C@H]3[C@@H]4C[C@H](F)C5=CC(=O)C=C[C@]5(C)[C@H]4[C@@H](O)C[C@]3(C)[C@]2(C(=O)CO)O1`, the Potency result in experiment [1] and in experiment [2] was “inactive” throughout.
Regarding `O=[N+]([O-])c1cc([N+](=O)[O-])c2ccc(S(=O)(=O)O)cc2c1O`, the Potency result in experiment [1] and in experiment [2] was “inactive” throughout.
As for `CCOC(=O)[C@H](C)O`, the Potency entry in experiment [1] and in experiment [2] was “inactive” each time.
As to `CN1C[C@@H]2C[C@H]1CN2c1cc2c(cc1F)c(=O)c(C(=O)O)cn2C1CC1`, the viability change, negative = cytotoxic in experiment [1] was -0.602% [at 18.9 µM]. In addition, in experiment [2], the activity change, negative = cytotoxicity was 19.9% [at 18.9 µM].
As to `CCCCC1C(=O)N(c2ccccc2)N(c2ccccc2)C1=O`, the Potency entry in experiment [1] and in experiment [2] was “inactive” in each case.
Turning to `OCCOCCOCCO`, the Potency entry in experiment [1] and in experiment [2] was “inactive” throughout.
Consider `O=c1[nH]c(=O)n([C@H]2C[C@H](O)[C@@H](CO)O2)cc1C(F)(F)F`, for which the Potency entry in experiment [1] and in experiment [2] was “inactive” throughout.
Take `O=C(O)CC(C(=O)O)S(=O)(=O)O` (stereo not drawn): the Potency entry in experiment [1] and in experiment [2] was “inactive” in each case.
In the case of `CC1=CC(=O)CC(C)(C)C1(O)/C=C/C(C)=C\C(=O)O` (stereo not drawn), the Potency result in experiment [1] and in experiment [2] was “inactive” each time.
On to `Cn1c(N)c(N=O)c(=O)n(C)c1=O`, for which the Potency entry in experiment [1] and in experiment [2] was “inactive” throughout.
Turning to `NC(=O)Nc1ccc(Cl)c(Cl)c1`, the Potency entry in experiment [1] and in experiment [2] was “inactive” each time.
For the molecule `CO/N=C(/C(=O)N[C@@H]1C(=O)N2C(C(=O)O)=C(Cn3nnc(C)n3)CS[C@H]12)c1csc(N)n1`, the Potency result in experiment [1] and in experiment [2] was “inactive” throughout.
On to `CC(CC(=O)Cl)CC(C)(C)C` (stereo not drawn), for which the Potency entry in experiment [1] and in experiment [2] was “inactive” in each case.
Consider `CC(=O)OCC1=C(C(=O)O)N2C(=O)[C@@H](NC(=O)Cc3cccs3)[C@H]2SC1`, for which the Potency result in experiment [1] and in experiment [2] was “inactive” in each case.
Take `Nc1c2c(nc3ccccc13)CCCC2O` (stereo not drawn): the Potency entry in experiment [1] and in experiment [2] was “inactive” each time.
For the molecule `CCCC(=O)OC[C@@H](OC(=O)CCC)[C@@H](OC(=O)CCC)[C@H](Cn1c2nc(=O)[nH]c(=O)c-2nc2cc(C)c(C)cc21)OC(=O)CCC`, the Potency result in experiment [1] and in experiment [2] was “inactive” each time.
Take `COc1c(N2C[C@@H]3CCCN[C@@H]3C2)c(F)cc2c(=O)c(C(=O)O)cn(C3CC3)c12`: the Potency entry in experiment [1] and in experiment [2] was “inactive” in each case.
With `CC(C)(C)c1nnc(NS(=O)(=O)c2ccccc2)s1`, the Potency result in experiment [1] and in experiment [2] was “inactive” in each case.
On to `Cc1ccc(C)c(S(=O)(=O)O)c1`, for which the Potency entry in experiment [1] and in experiment [2] was “inactive” in each case.
For the molecule `COc1ccc2nc(S(=O)Cc3ncc(C)c(OC)c3C)[nH]c2c1` (stereo not drawn), the Potency result in experiment [1] and in experiment [2] was “inactive” throughout.
`CN1CCN(C2=Nc3cc(Cl)ccc3Nc3ccccc32)CC1`: the Potency result in experiment [1] and in experiment [2] was “inactive” in each case.
`CC(=O)Oc1ccc(C2(c3ccc(OC(C)=O)cc3)C(=O)Nc3ccccc32)cc1`: the Potency entry in experiment [1] and in experiment [2] was “inactive” throughout.
As for `CCCCCCCCC(=O)O`, the Potency entry in experiment [1] and in experiment [2] was “inactive” each time.
On to `C=COC(=O)C(C)(CC)CCC(C)C` (stereo not drawn), for which the Potency entry in experiment [1] and in experiment [2] was “inactive” in each case.
Consider `C=C(C)[C@H]1CC=C(C)CC1`, for which the Potency result in experiment [1] and in experiment [2] was “inactive” each time.
With `CCCCCCC(O)CO` (stereo not drawn), the Potency entry in experiment [1] and in experiment [2] was “inactive” throughout.
Turning to `Cc1ccc(NC(N)=O)cc1`, the Potency entry in experiment [1] and in experiment [2] was “inactive” throughout.
`CO[Si](CCCS)(OC)OC`: the Potency result in experiment [1] and in experiment [2] was “inactive” each time.
For the molecule `C=C(C)C(=O)OCCOCCOCCOC(=O)C(=C)C`, the Potency result in experiment [1] and in experiment [2] was “inactive” each time.
With `COc1ccc(CCO)cc1`, the Potency entry in experiment [1] and in experiment [2] was “inactive” throughout.
As for `N#Cc1ccc(CC(=O)c2cccc(C(F)(F)F)c2)cc1`, the Potency result in experiment [1] and in experiment [2] was “inactive” throughout.
Turning to `O=C(O)/C=C/c1ccccc1`, the Potency entry in experiment [1] and in experiment [2] was “inactive” throughout.
Regarding `CCCN1C=CN(C)C1`, the Potency entry in experiment [1] and in experiment [2] was “inactive” throughout.
In the case of `CC(C)(c1ccc(Oc2ccc(N)cc2)cc1)c1ccc(Oc2ccc(N)cc2)cc1`, the Potency entry in experiment [1] and in experiment [2] was “inactive” in each case.
As to `CC(=O)NCCO`, the Potency result in experiment [1] and in experiment [2] was “inactive” each time.
Turning to `O=C1c2ccccc2C(=O)c2cc(Cl)ccc21`, the viability change, negative = cytotoxic in experiment [1] was -0.399% [at 8.39 µM]. In experiment [2], the activity change, negative = cytotoxicity is 2.19% [at 8.39 µM].
